For 40 compounds, potentiation and outcome results are on record in PubChem BioAssay.

The structures appear in SMILES notation. The source made the active and inactive calls.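 How the source made its calls: active means mean duplicate potentiation above the buffer control mean plus 5 SD of buffer wells; inactive means the rest.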

In the assay the target is Potassium voltage-gated channel subfamily KQT member 2 (Rattus norvegicus) (UniProt O88943). In words: rat KCNQ2 channel potentiation, selectivity assay for KCNQ1 potentiator project, KCNQ2-CHO-K1 cells (AID 493009).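 Further: assay conditions were tuned for KCNQ1 rather than KCNQ2 modulators; signal is max minus min fluorescence divided by baseline after thallium stimulus.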 The note with it: FluxOR thallium flux fluorescence, at 10 µM; hits give high values, scaled: buffer 0, activator control 100.
Chain of Potassium voltage-gated channel subfamily KQT member 2 (Rattus norvegicus) (O88943 whole entry, looked up): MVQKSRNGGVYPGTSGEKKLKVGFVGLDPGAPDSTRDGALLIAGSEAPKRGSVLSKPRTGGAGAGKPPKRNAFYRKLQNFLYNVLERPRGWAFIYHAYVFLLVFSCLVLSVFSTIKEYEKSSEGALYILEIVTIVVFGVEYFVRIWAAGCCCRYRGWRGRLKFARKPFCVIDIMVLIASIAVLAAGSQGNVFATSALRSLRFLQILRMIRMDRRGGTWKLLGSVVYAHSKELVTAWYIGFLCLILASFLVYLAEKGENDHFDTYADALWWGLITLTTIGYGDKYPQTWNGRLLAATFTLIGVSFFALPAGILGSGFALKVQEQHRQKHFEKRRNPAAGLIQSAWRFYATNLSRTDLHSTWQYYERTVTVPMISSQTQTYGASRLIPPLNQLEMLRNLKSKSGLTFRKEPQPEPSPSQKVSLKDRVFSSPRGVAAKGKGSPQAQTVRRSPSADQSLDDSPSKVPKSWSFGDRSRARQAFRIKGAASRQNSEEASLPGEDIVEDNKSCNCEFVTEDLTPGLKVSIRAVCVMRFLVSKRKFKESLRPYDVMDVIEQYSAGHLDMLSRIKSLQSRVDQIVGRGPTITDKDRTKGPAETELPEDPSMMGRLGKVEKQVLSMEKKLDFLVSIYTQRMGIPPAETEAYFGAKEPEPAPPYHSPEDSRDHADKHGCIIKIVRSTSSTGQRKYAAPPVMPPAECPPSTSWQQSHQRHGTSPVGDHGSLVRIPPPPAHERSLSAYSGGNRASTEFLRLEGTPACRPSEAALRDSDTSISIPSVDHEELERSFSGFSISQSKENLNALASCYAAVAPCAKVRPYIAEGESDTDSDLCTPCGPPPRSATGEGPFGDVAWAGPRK
As to `CCOC(=O)c1c(NC(=S)NCCc2ccccc2)sc2c1CC(C(C)C)OC2` (stereo not given), the potentiation is 146% (active).
As to `S=c1[nH]c(-c2ccccc2)cs1`, the potentiation was 464% (active).
As to `CCc1ccc2[nH]c(C(=O)Nc3ccc(F)cc3Br)cc2c1`, the result was inactive.
Take `COc1ccc(/C=C2/SC(=S)N(NS(=O)(=O)c3ccccc3)C2=O)cc1`: the potentiation was 180% (active).
Still for that read-out and setting: the figure for `CCN(c1ccccc1)S(=O)(=O)c1ccc(OC)c(OC)c1` is 162% (active).
`C[C@@H](NC(=O)[C@@H]1Cc2ccccc2CN1)C(=O)NC1CCCC1`: the result was inactive.
As to `Cc1ccc(O)c(C(=O)CC(=O)c2cccc(F)c2)c1`, the potentiation is 159% (active).
In the case of `Cc1sc(-n2c(C)cc(/C=C3\SC(=S)NC3=O)c2C)c(C#N)c1C`, the result was inactive.
`Cc1csc(N/N=C/c2ccc([N+](=O)[O-])cc2)n1`: the potentiation is 158% (active).
With `CCc1nc2sc3c(=O)[nH]cnc3c2c2c1CSC(C)(C)C2`, the result was inactive.
The same measure, in the same setting: the entry for `CC(C)C1=NN(C(=O)c2ccccc2)C(O)(C(C)(C)C)C1` (stereo not given) is “inactive”; for `C=C(C)CNC(=S)Nc1nc2c(cc1C(=O)OCC)CCCC2` it is “inactive”; for `CCCSc1nnc(-c2cnn(-c3ccccc3)c2-n2cccc2)n1C` it is “inactive”.
As for `Cc1cccc(C(=O)NC(=S)NNC(=O)COc2ccc(Cl)cc2)c1`, the potentiation is 186% (active).
As for `Cc1cccc(NC(=S)NNC(=O)c2csc3c2CCC(C)C3)c1` (stereo not given), the potentiation was 248% (active).
As for `O=C(COC(=O)c1cc(S(=O)(=O)N2CCOCC2)ccc1O)NCCc1ccccc1`, the result was inactive.
Still for that read-out and setting: under `CC(=O)N[C@H]1[C@H](OC2CCCCC2)O[C@H](COC(C)=O)[C@@H](OC(C)=O)[C@@H]1OC(C)=O` stands “inactive”.
With `C=CCn1c(=S)[nH]c2scc(-c3cccs3)c2c1=O`, the potentiation was 554% (active).
Regarding `Cc1ncc(CN2CCC(CO)(CCc3ccccc3)CC2)s1`, the result was inactive.
As for `COc1ccc(C(=O)NC(=S)N(Cc2ccccc2)Cc2ccccc2)cc1`, the potentiation was 436% (active).
The same measure, in the same setting: under `C=CCN(CC=C)C(=S)NC(=O)Cc1cccc2ccccc12` stands 245% (active).
Consider `CC(C)Cc1ccc(C(C)C(=O)Nc2ccc(O)cc2)cc1` (stereo not given), for which the outcome was inactive.
On to `O=C1Nc2cc(C(=O)NCCCN3CCOCC3)ccc2S/C1=C/c1cccc(Cl)c1`, for which the result was inactive.
Regarding `O=c1c2ccccc2sn1-c1ccccc1`, the potentiation is 148% (active).
Consider `Cc1cc(C)nc(N(C#N)CC(=O)c2ccccc2)n1`, for which the outcome was inactive.
With `COc1ccc2nc(N3C(=O)/C(=C/c4ccccc4)NC3=S)sc2c1`, the potentiation was 486% (active).
Regarding `O=c1c2c(-c3ccco3)csc2nc(SCc2cn3cccnc3n2)n1-c1ccccc1`, the outcome was inactive.
Still for that read-out and setting: the entry for `COc1cccc(N(C(=O)Cn2nnc(-c3ccc(C)o3)n2)C(C(=O)NC2CCCC2)c2ccncc2)c1` (stereo not given) is “inactive”; for `CCOC(=O)C(C)Oc1cccc2c(=O)n(CC(=O)NCc3ccc4c(c3)OCO4)ccc12` (stereo not given) it is “inactive”; for `CCC(O)(CC)C(=O)NN(C(=O)CCl)c1ccccc1` it is “inactive”.
On the same count and under the same terms, under `CCCC(=O)Nc1ccc(S(=O)(=O)N2CCC(c3nc4ccccc4[nH]3)CC2)cc1` stands “inactive”.
As for `OC(C#CCCN1CCCCC1)(c1ccccc1)c1ccccc1`, the outcome was inactive.
Consider `O=C1C(C2=C(O)c3ccccc3C2=O)=Nc2ccccc21`, for which the potentiation is 238% (active).
`Cc1ccc(-c2c(C)n([O-])c3c([n+]2=O)CCCC3)o1`: the outcome was inactive.
The same measure, in the same setting: under `O=C(c1cccnc1)N1N=C2CCCCCC2C1(O)C(F)(F)F` (stereo not given) stands “inactive”.
Consider `CCOC(=O)c1c(NC(=S)NC)sc2c1CC(C)(C)SC2`, for which the potentiation was 444% (active).
As for `CC1=CC(=O)C(C(C)C)=CC1=NC(=O)c1ccc(C)cc1`, the outcome was inactive.
As to `CC1CN(C(=S)NC(=O)c2ccc(Cl)cc2)CC(C)O1` (stereo not given), the potentiation is 152% (active).
Turning to `CCN(CC)c1ccc(/C=N/Nc2nc3ccccc3[nH]2)c(O)c1`, the result was inactive.
Regarding `S=C(Nc1ccc(Br)cc1)N1CCn2cccc2C1c1cccnc1` (stereo not given), the outcome was inactive.
